# Bioassay records (PubChem BioAssay)
# Hits are enriched below; roughly 14% of the tested compounds scored in any of these assays.
# FBPA Giardia inh = qHTS Assay for Inhibitors of Fructose-1,6-bisphosphate Aldolase from Giardia Lamblia. purified Giardia FBPA. Potency, µM (highest dose often 59.6 µM), inactives show top-dose activity, negative = inhibition, most hits filed as inhibitors. 0.71% of 290,000 active; note: potency is the fitted concentration of half-maximal effect; nearly all actives have a fitted effect of over 55% in size
# Target sequence (A8B2U2 whole entry, looked up): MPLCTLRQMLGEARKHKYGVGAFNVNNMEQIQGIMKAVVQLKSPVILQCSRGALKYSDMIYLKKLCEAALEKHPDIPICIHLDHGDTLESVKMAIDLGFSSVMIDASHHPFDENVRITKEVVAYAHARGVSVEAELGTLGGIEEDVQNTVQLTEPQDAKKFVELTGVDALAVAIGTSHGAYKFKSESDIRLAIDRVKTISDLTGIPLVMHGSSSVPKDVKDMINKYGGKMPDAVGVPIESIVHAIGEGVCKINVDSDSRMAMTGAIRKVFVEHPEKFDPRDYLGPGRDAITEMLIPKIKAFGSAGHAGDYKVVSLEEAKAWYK
#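 40 nM FBPA preincubated 10 min at RT with compound (up to 57.5 uM final), then substrate plus GAPDH/TPI/NAD/arsenate coupling and diaphorase/resazurin added. Fluorescence read after 20 min at RT, 525/598 nm.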
# Pf growth 96h = Primary qHTS for delayed death inhibitors of the malarial parasite plastid, 96 hour incubation; P. falciparum luciferase reporter growth, 96 h; Potency, µM (top dose mostly 28.7 µM), for the others: top-dose activity change, negative = inhibition, usual class: inhibitors; 6.9% of 320,000 active; note: potency is the fitted concentration of half-maximal effect
#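 Delayed-death screen, second-generation endpoint: infected erythrocytes, 2% hematocrit, 0.05% parasitemia final; 96 hours at 37 C, 5% CO2; luciferase detection reagent; luminescence decrease equals reduced growth.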
# HCMV inh = qHTS Assay for inhibitors of the human cytomegalovirus (HCMV); activity change, negative = inhibition, % at 57.5 µM; 4.5% of 410,000 active; HFF cells, HCMV-luciferase reporter, 72 h; active compounds read low; AID 1259415, 2018; in the data active = activity change below about -60%; inconclusive = no clear call, values can overlap the other calls; inactive = above about -39%
#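 Two compound doses tested in HFFs infected with HCMV-luciferase, MOI 1 PFU/cell, 72 h at 37C. Lysate luminescence read with OneGlo; data normalized against buffer-only and 10uM Salinomycin inhibitor controls.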
# Sm TGR inh = qHTS Assay for the Inhibitors of Schistosoma Mansoni Peroxiredoxins; Schistosoma mansoni thioredoxin glutathione reductase (TGR), Q962Y6; purified TGR, DTNB reduction, TNB absorbance 405 nm; Potency, µM (series often up to 114 µM), inactives show at the top dose activity change, negative = inhibition, hits mostly inhibitors; 3% of 360,000 active; AID 485364, 2010; note: potency is the fitted concentration of half-maximal effect; nearly all actives have a fitted effect of over 60% in size
#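 First, TGR (20 nM dispensed) and NADPH were mixed with compound. Second, a 15 min room-temperature incubation followed. Third, further NADPH and then DTNB were added to start the reaction. Finally, TNB absorbance was monitored kinetically.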
# Pf growth 48h = Primary qHTS for delayed death inhibitors of the malarial parasite plastid, 48 hour incubation; 5.9% of 310,000 active; Potency, µM (series often up to 28.7 µM), for inactives: at the top dose activity change, negative = inhibition, actives largely listed as inhibitors; P. falciparum luciferase growth in erythrocytes, 48 h; note: potency is the fitted concentration of half-maximal effect
#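 Cell-based growth assay: transgenic P. falciparum expressing firefly luciferase, cultured in red cells within RPMI 1640 containing 0.5% w/v Albumax, 24 mM bicarbonate and gentamycin. A drop in luciferase activity indicates inhibition.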
# Active calls of the source: *; ? = inconclusive; nt = no result shown; [ ] = dose if it differs, or a comment. Unless noted, calls come from the whole dose curve; as a rule, active = well fitted curve in the direction sought with a large enough effect; inconclusive = small, poorly fitted or top-dose-only effect, or another doubt; inactive = no such curve, though single readings can be large; an effect the other way counts as inactive or inconclusive. % is set by controls: 0 for no effect and ±100 for the full control effect.
SMILES,FBPA Giardia inh,Pf growth 96h,HCMV inh,Sm TGR inh,Pf growth 48h
CC12CCC(=O)C=C1CCC1C2C(O)CC2(C)C1CCC2(O)C(=O)COC(=O)COCC(=O)O (centres undefined),nt,nt,-2.6,nt,nt
COc1ccccc1N1C(=O)CC(N(O)c2ccccc2)C1=O (centres undefined),0.1%,34.6%,39.1,39.8µM*,10.6%
CC(C)(C)C(=O)Nc1ccc(C(=O)Nc2cccc(Oc3ccc(C(=O)O)c(C(=O)O)c3)c2)cc1,13.2%,-23.1%,48.4,-9.1%,1.8%
O=C(NCc1ccccc1Cl)[C@@H]1[C@@H](CO)[C@@H]2Cn3c(cccc3=O)[C@@H]2N1C(=O)C1CCC1,nt,nt,2.7,nt,nt
CCn1c(CC(=O)Nc2cccc(OC)c2)nnc1SCC(=O)N1CCN(c2ccccc2)CC1,4.9%,14.9%,nt,-19.4%,-11.3%
COC1CCC(C(=O)c2ccc3nc4c(cc3c2)CCCO4)CC1 (centres undefined),5.1%,nt,nt,nt,nt
CSc1nnc(-c2cccc(NC(=S)NN)c2)o1,-9.5%,79.2%,-66.0*,-10.1%,?
O=C(CNSc1ccc([N+](=O)[O-])cc1[N+](=O)[O-])OCc1ccccc1,nt,nt,-24.4,nt,nt
Oc1ccc(C2NCc3ccccc3-n3cccc32)cc1Cl (centres undefined),14.9%,31.4%,17.9,-8.4%,0.657µM*
COc1ccc(C(C)=O)cc1COC(=O)CNC(=O)C1CCCCC1,nt,nt,-15.5,nt,nt
O=C1/C(=C/c2cccnc2)Sc2ccccc21,-2.8%,7.38µM*,74.0,6.1%,?
CCCOc1ccc(C(=O)C(c2ccccc2)N2CCOCC2)cc1 (centres undefined),-7.0%,-12.8%,-15.7,40.8%,-11.0%
COc1ccc(-c2cnc3c(NC=O)cc(-c4cc(OC)c(OC)c(OC)c4)cn23)cc1OC,nt,nt,65.0,nt,nt
Cn1cnc([N+](=O)[O-])c1Nc1ccc(O)cc1,?,?,-24.0,25.1µM*,-9.9%
CCc1ccccc1NC(=O)COc1ccc2c(c1)OCO2,0.2%,0.0%,15.9,-4.7%,-7.4%
Cc1cc(O)c(C(C)C)cc1NC(=O)Nc1cccc2ccccc12,-2.5%,?,39.2,-15.0%,10.4µM*
CC(C)NCc1cccc([N+](=O)[O-])c1,-24.5%,8.6%,-11.7,5.1%,12.2%
CC1CCN(C(=O)c2[nH]cnc2C(=O)N(C)Cc2ccccc2)CC1,nt,33.8%,-61.7*,-16.7%,10.5%
CC(=NNC(=S)Nc1ccc(C)cc1)c1ccccn1,nt,nt,-93.8*,nt,nt
N#CC1=C(N)Oc2cc(N)ccc2C1c1ccc(F)cc1 (centres undefined),-17.9%,nt,-27.1,-7.9%,6.1%
CCN1CCN(CCc2nc3cc(NC(=O)COc4ccc(Cl)cc4)ccc3n2C)CC1,1.0%,6.57µM*,-38.1,28.5%,5.22µM*
Cc1c(P(=S)(c2ccccc2)c2ccccc2)[n+]2ccccc2n1C/C=C/c1ccccc1,nt,nt,-99.1*,nt,nt
COc1ccc(-c2nn(CCC#N)cc2C(=O)Nc2cccc(C(=O)O)c2)cc1OC,7.0%,2.4%,33.4,-15.1%,11.5%
O=C(COC(=O)CNC(=O)c1ccc(Cl)cc1)Nc1cccc(S(=O)(=O)N2CCCC2)c1,16.9%,17.4%,30.3,0.7%,144.3%
Cc1ccc(-n2nc3c(Cl)nnc(C)c3c2C)cc1,6.0%,0.329µM*,4.8,-6.4%,0.415µM*
SMILES,FBPA Giardia inh,Pf growth 96h,HCMV inh,Sm TGR inh,Pf growth 48h
C/C(N=Nc1nc2ccccc2s1)=N\Nc1ccccc1O,6.0%,7.9%,?,0.5%,2.62µM*
CC1(C)Oc2ccc(C#N)cc2[C@H](N2CCCC2=O)[C@H]1O,8.4%,8.8%,nt,nt,-9.5%
Cc1ccc(OCC(=O)Sc2ccc(C)cc2)cc1,4.8%,26.3%,24.1,17.8µM*,nt
CC(C)CCn1c(N)c(C(=O)NCc2cccs2)c2nc3ccccc3nc21,14.8%,?,-18.7,5.5%,0.828µM*
CCN(CCO)C1CC(=O)N(c2ccccc2C)C1=O (centres undefined),-14.0%,122.3%,nt,6.31µM*,30.4%
N=c1n(CCN2CCCCC2)c2ccccc2n1CC(=O)c1cccc([N+](=O)[O-])c1,-4.0%,?,-22.3,-3.6%,1.85µM*
CN(c1ccccc1)S(=O)(=O)c1ccc(NC(=O)c2ccc(-c3ccccc3)cc2)cc1,-2.6%,?,-95.9*,-15.3%,?
CCN(CC)S(=O)(=O)c1ccc(N2CCOCC2)c(NC(=O)c2ccco2)c1,nt,nt,4.9,nt,nt
CO/N=C/C(C#N)=C/c1cc(C(=O)c2ccccc2)cn1C,-1.0%,2.94µM*,-25.8,-0.3%,?
O=C(Nc1ccc2c(c1)OCO2)c1cc(-c2ccncc2)nc2ccccc12,-9.8%,?,85.8,1.1%,?
S=C(NCCN1CCOCC1)Nc1ccc(Cl)cc1,0.9%,55.6%,-2.9,3.8%,-15.9%
CN(C)S(=O)(=O)c1cccc(NC(=O)COC(=O)c2ccc3ccccc3n2)c1,nt,nt,119.8,nt,nt
O=C(O)c1cccc(Nc2nc(-c3ccc([N+](=O)[O-])cc3)nc3ccccc23)c1,-6.0%,1.1%,-70.8*,1.0%,-34.9%
O=C(CSc1nnc(-c2cccs2)n1CC1CCCO1)c1cc2ccccc2o1 (centres undefined),-0.7%,11.7µM*,5.3,?,29.9%
CCN(CC)S(=O)(=O)c1ccc(OC)c(NC(=O)OCc2ccccc2)c1,nt,-24.7%,-12.3,0.5%,0.0%
COC(=O)[C@@]1(Cc2ccccc2)[C@H]2C(=O)N(Cc3ccccc3)C(=O)[C@H]2[C@H]2CN=C(SC)N21,nt,nt,-12.0,nt,nt
S=C1NC(c2ccccc2)=CC(c2ccccc2)N1 (centres undefined),2.9%,?,-31.6,3.1%,10.4µM*
CCn1cc([N+](=O)[O-])c(C(=O)N2N=C(c3ccc4ccccc4c3)CC2c2cc(Br)ccc2O)n1 (centres undefined),5.9%,?,nt,3.1%,3.29µM*
